Source: PubChem BioAssay
USP17 block = inhibitors of human USP17 deubiquitinase; A8MUK1; purified USP17, Ub-rhodamine cleavage fluorescence, 3 h; inhibition, % at 50 µM; 6.5% of 47,000 active
Target sequence (A8MUK1 whole entry, looked up): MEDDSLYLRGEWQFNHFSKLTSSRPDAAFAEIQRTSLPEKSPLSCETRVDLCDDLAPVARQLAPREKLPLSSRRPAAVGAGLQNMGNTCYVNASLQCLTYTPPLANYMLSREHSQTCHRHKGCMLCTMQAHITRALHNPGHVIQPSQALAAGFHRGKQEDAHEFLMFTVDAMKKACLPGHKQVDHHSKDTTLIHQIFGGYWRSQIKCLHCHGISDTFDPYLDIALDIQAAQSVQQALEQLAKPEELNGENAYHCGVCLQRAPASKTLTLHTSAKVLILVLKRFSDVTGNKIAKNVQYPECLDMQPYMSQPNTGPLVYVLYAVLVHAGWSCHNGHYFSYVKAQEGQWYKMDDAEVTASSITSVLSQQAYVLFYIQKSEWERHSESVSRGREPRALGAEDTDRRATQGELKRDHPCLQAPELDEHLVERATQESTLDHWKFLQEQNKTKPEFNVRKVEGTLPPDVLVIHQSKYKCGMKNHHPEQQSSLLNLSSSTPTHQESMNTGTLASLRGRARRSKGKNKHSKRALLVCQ
USP28 inh = human USP28 deubiquitinase inhibition; inhibition, % at 25 µM; 3% of 47,000 active; AID 1645857; purified USP28, Ub-rhodamine cleavage fluorescence, 30 min; Q96RU2
USP30 inh = blocks human USP30 ubiquitin-rhodamine cleavage; 5.3% of 47,000 active; inhibition, % at 25 µM; purified USP30, Ub-rhodamine cleavage fluorescence; Q70CQ3
Numbers stand for hits; n = inactive; x = no result given. Hits are enriched below; roughly 11% of the tested compounds scored in any of these assays. No stated cut-off is given here; in the data, active means inhibition above about 30%; inactive means the rest.

SMILES	USP17 block	USP28 inh	USP30 inh
COc1ccc(-c2nc3c4c(C)c(C)n(CCN(C)C)c4ncn3n2)cc1OC	n	n	n
O=c1cc(-c2cc3ccccc3oc2=O)c2ccc(O)cc2o1	n	n	n
Cc1cccc(NC(=O)CN2CCCN(S(=O)(=O)c3ccc(Br)cc3)CC2)c1	n	n	n
CCOc1ccccc1NC(=O)c1cc(S(=O)(=O)N2CCCCC2)ccc1F	n	n	n
Cn1nc(C(=O)N2CCCC2)c2c1CCN(C(=O)CCC(=O)NCc1ccc(F)cc1)C2	x	n	n
O=C(c1ccc(N2CCc3ccccc32)nn1)N1CCc2ccccc21	51.8	n	n
COc1ccc2nc(NC(=O)C(CC(C)C)NS(=O)(=O)c3ccc4c(c3)CCN4C(C)=O)sc2c1 (stereo unspecified)	74	n	n
Cc1cccc(NC(=O)C2CC(=O)NC(N3CCN(c4ccccc4)CC3)=N2)c1 (stereo unspecified)	n	n	n
CN(C(=O)Cn1c(=O)n(CCCCC(=O)NC2CCCC2)c(=O)c2ccccc21)C1CCCCC1	n	n	n
CN1CCc2[nH]c3c(Cl)cccc3c2C1	n	n	n
CCC(=O)Nc1ccccc1-c1nc2ccccc2n(CC(=O)Nc2cc(OC)ccc2OC)c1=O	45	40	85
COCCNc1nnc(-c2nnc(C3CC3)o2)c2ccccc12	n	n	n
Oc1cccc2c(-c3ccc(O)c4c(O)cccc34)ccc(O)c12	98	92	94
O=C1NCC2(C/C=C/CCOc3ccccc31)CCN(C(=O)c1ccnc(N3CCCC3)c1)CC2	95	72	88
CN1CC[C@@]2(C(=O)Nc3ccccc3)CCN(S(=O)(=O)c3ccccc3)CC[C@@H]12	n	n	n
Cc1sc(NC(=O)CN2CCCCCC2)nc1-c1ccc2c(c1)CCN2C(=O)C1CCCCC1	x	n	n
COc1cccc(CN2Cc3ccccc3OCC2=O)c1	n	n	n
Cc1cccc(NC(=O)CCN2C(=O)c3cccnc3Sc3ccccc32)c1C	x	n	n
CC(C)C(NS(=O)(=O)c1ccccc1F)C(=O)NC1CCCCC1 (stereo unspecified)	n	n	n
COc1ccc(-c2ccc(C#N)c(SCc3cc4c(cc3Cl)OCO4)n2)cc1	43	n	n
COc1ccccc1C1CC(c2ccc(Cl)cc2)N(C(=O)C(C)C)c2ncnn21 (stereo unspecified)	n	n	n
COc1ccc(CNC(=O)CN2CCSc3ccccc32)cc1	n	n	n
COc1ccc(CNC(=O)Cn2c(=O)cc(-c3ccccc3)c3c(C)nn(-c4ccccc4)c32)cc1	n	n	31
Cc1ccccc1S(=O)(=O)N1CCC(n2cnc3ccccc3c2=O)CC1	n	n	n
Cc1ccc(S(=O)(=O)N2CCCCC2)cc1NC(=O)CN1C(=O)CN(C)C1=O	n	n	n
SMILES	USP17 block	USP28 inh	USP30 inh
c1ccc(CCNc2ncnc3c2sc2nc(N4CCOCC4)c4c(c23)CCC4)cc1	n	n	n
Fc1ccc(-c2nc(-c3cnccn3)no2)c(Cl)c1	n	n	35.8
O=C1CC(c2ccccc2)n2nc(NC(=O)c3ccccc3)nc2N1 (stereo unspecified)	n	n	n
O=C1COc2ccc(NC(=O)N3CCN(C(c4ccccc4)c4ccccc4)CC3)cc2N1	n	n	n
Cc1cc(=O)n(C)c2c(O)c3c(cc12)c(C)cc(=O)n3C	77	70	n
O=C(Nc1ccc(F)cc1)c1cccc(-c2nc(-c3ccccc3)no2)c1	n	n	n
CCOC(=O)c1ccc(NC(=O)CSc2nnc(CNC(=O)c3ccccc3F)o2)cc1	n	n	n
COc1ccccc1C(=O)Nc1cc(-c2cccnc2)no1	n	n	n
O=C(Nc1ccc(NC(=O)c2ccccc2O)cc1)Nc1ccc(OCc2ccccc2)cc1	n	n	n
Cc1ccc(CNc2nc(Nc3ccccc3)c3cnn(C)c3n2)cc1	n	n	n
N#Cc1ccccc1Cn1cc(-c2nc(-c3cnccn3)no2)ccc1=O	n	n	n
CCn1nnc2c(N3CCCCC3)ncnc21	n	n	n
COc1ccc(C2/C(=C(\O)c3ccccc3)C(=O)C(=O)N2c2nc3ccc(F)cc3s2)cc1 (stereo unspecified)	x	n	55
